Source: PubChem BioAssay (National Center for Advancing Translational Sciences (NCATS))
RXFP1 agonist – agonists of human relaxin receptor RXFP1 | AID 2676 | HEK293T-RXFP1 cAMP TR-FRET, 30 min; response scale: percent of porcine relaxin response, buffer zero | Potency, µM (doses to about 57.5 µM), without a hit: at the top dose activation, actives largely listed as activators | hit rate 0.3% among 370,000; active = well fitted activation curve with a large enough effect; inconclusive = small, poorly fitted or top-dose-only effect; note: potency is the fitted concentration of half-maximal effect; % is set by controls: 0 for no effect and ±100 for the full control effect; nearly all actives have a fitted effect of over 60% in size
Target sequence (Q9HBX9 whole entry, looked up): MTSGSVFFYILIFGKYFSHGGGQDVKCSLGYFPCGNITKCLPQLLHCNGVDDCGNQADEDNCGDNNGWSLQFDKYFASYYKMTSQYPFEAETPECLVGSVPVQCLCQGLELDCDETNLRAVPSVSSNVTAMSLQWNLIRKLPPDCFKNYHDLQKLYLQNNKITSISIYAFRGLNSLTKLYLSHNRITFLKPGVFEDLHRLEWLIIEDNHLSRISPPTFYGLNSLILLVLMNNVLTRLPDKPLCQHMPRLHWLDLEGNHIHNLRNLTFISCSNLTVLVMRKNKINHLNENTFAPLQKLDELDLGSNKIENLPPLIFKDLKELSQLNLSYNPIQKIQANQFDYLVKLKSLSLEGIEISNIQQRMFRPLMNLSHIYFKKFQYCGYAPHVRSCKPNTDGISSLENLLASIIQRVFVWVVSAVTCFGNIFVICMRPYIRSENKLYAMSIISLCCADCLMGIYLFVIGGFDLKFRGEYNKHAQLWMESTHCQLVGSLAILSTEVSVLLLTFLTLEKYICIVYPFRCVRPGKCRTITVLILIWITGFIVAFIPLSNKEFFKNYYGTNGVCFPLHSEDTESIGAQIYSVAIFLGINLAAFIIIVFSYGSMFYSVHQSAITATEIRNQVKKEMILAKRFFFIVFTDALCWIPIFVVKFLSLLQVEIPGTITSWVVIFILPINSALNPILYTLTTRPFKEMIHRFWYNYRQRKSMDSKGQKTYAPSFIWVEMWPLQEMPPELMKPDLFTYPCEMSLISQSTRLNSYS
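Agonist response is measured as cAMP accumulation in an RXFP1-transfected HEK293T line under PDE4 inhibition. Values are scaled between buffer-only and 29 nM porcine relaxin, and EC50s come from standard Hill equation fits.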
RXFP1 antag – RXFP1 (human) relaxin receptor antagonism. activity change, negative = inhibition, % at 57.5 µM. Q9HBX9. HEK293-RXFP1, relaxin-stimulated cAMP HTRF, 30 min; stronger effect = lower value. hit rate 0.59% among 350,000;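 active = activity change of -60% or lower, but not beyond a set lower limit; inconclusive = change between -60% and -40%, or beyond the set limit; inactive = change above -40%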; note: % is set by controls: 0 for no effect and ±100 for the full control effect
gsp ag – agonists of gsp mutant (McCune-Albright syndrome); gsp mutant cells, cAMP HTRF, 30 min; Potency, µM (series often up to 76.9 µM), inactives show top-dose activation (cAMP increase), actives largely listed as activators; hit rate 0.13% among 340,000; AID 624287; active = well fitted activation curve with a large enough effect; inconclusive = small, poorly fitted or top-dose-only effect, or another doubt; inactive = no such curve, though single readings can be large or run the other way; cell line not stated here;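 note: phosphodiesterase inhibitor Ro 20-1724 added with compounds to block cAMP breakdown; potency is the fitted concentration of half-maximal effect; nearly all actives have a fitted effect of over 60% in size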
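Cells in DMEM/10% FBS with G418 were pretreated with compounds in DMSO plus […] (300 uM stock) for 30 min at 37C. cAMP was measured by HTRF (cAMP-d2 plus anti-cAMP antibody-K) after 30 min at room temperature.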
gsp antagonist – antagonizes gsp, the McCune-Albright syndrome mutation; Potency, µM (titrated, usually from 76.9 µM), for inactives: at the highest dose activity change, negative = inhibition, usual class: inhibitors; hit rate 0.4% among 340,000; AID 624288; gsp-mutant cells, cAMP HTRF, 30 min; calls by dose curve; cell line not stated here;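 note: intracellular cAMP measured with PDE inhibitor Ro 20-1724 present during compound exposure; potency is the fitted concentration of half-maximal effect; % is set by controls: 0 for no effect and ±100 for the full control effect; nearly all actives have a fitted effect of over 65% in size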
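Cells, 2000/well, grown 16–24 h in DMEM 10% FBS with 0.5 mg/ml G418, then compounds plus […] (300 uM addition stock), 30 min at 37C. cAMP read by HTRF (cAMP-d2 and anti-cAMP antibody-K in lysis buffer) after 30 min RT.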
* = called active by the depositor; ? = inconclusive; nt = no result given; [ ] = dose if it differs, or a comment. Sampled rows, rich in hits. Any-hit rate of the full collection: about 0.9%.

SMILES	RXFP1 agonist	RXFP1 antag	gsp ag	gsp antagonist
CCOC(=O)c1c(C)n(-c2ccccc2)c2ccc(OC(=O)c3ccccc3NC(=O)C(C)C)cc12	-1%	-32	nt	nt
Cc1cccn2c(=O)c(/C=C3\SC(=S)NC3=O)c(NCCCN3CCOCC3)nc12	5µM*	9	10µM*	16%
CCn1c2c(c(=O)n3ncc(C(=O)Nc4ccc(C(=O)OC)cc4)c13)CN(Cc1ccc(OC)cc1)CC2	0%	-18	nt	nt
Cc1nn(CCCC(=O)NCc2ccccc2)c(=O)c2nccn12	28µM*	20	?	9%
CCOc1ccc(Nc2cc(C)nc3ccc(C)cc23)cc1	nt	-31	-15%[15.4 µM]	?
CCc1ccc(NC(=O)CCC(=O)c2ccccc2)cc1	-3%	3	-5%	35µM*
Cc1oc2ccc(O)c(CN3CCN(C)CC3)c2c1C(=O)Nc1cccc(C(F)(F)F)c1	-3%	-9	nt	nt
O=C(COc1cccc(C(F)(F)F)c1)NCC(c1ccco1)N1CCCCC1 (stereo unspecified)	1%	-61*	-4%[15.4 µM]	5%
Cc1cc(Nc2cccc(C(F)(F)F)c2)n2nc(C)nc2n1	1%	-3	2%	6%
Cc1ccc(Cl)c(OCC(O)CNC(C)(C)C)c1 (stereo unspecified)	nt	-4	nt	nt
CCc1ccc(-c2nc3ccc(Br)cc3c(C(=O)O)c2C)s1	7.1µM*	-1	?	5%
Cc1onc(-c2ccccc2)c1-c1csc(N/N=C/c2ccccc2Cl)n1	-1%	?	-2%	2%
COC(=O)c1ccc2nc(NC(=O)C(C)(C)C)sc2c1	0%	-85*	-3%[15.4 µM]	-25%
CN1CCN(CC(=O)c2cc(C(C)(C)C)c(O)c(C(C)(C)C)c2)CC1	0%	-85*	1%[15.4 µM]	9%
COc1ccc(/C=N/Nc2cc(C)nc3ccccc23)cc1	0%	-71*	-31%	9%
CC(Sc1ncnc2c1cnn2-c1ccccc1)C(=O)NCC1CCCO1 (stereo unspecified)	2%	5	30%	-9%
CCCCc1nc2cc(C(=O)NCc3cn(C)nc3C)ccc2o1	3%	8	7%	35µM*
Cc1cc(O)c(CN2CCN(c3ccccc3)CC2)c2oc(=O)cc(C)c12	18µM*	-8	nt	nt
COc1ccc(-c2cc(=O)oc3c4c(ccc23)OCN(Cc2cccc(OC)c2)C4)cc1	11%	-6	nt	nt
CCOc1ccc(Oc2ccc(Cl)cc2NC(=O)C2=COCCO2)cc1	0%	-6	0%	-7%
COC(=O)c1ccc(NC(=O)CCc2c(C)nc3c(c(C)nn3C(C)(C)C)c2C)cc1	0%	nt	nt	nt
CCCCc1ccc(NC(=O)c2cc3c(=O)n4ccccc4nc3n2C)cc1	15%	-12	nt	nt
CC1=NOC(=O)/C1=C\c1ccc(-c2ccc(Br)cc2)o1	19%	-25	4µM*	-4%
Cc1nnc(SCCn2c(N3CCC(Cc4ccccc4)CC3)nc3c2c(=O)[nH]c(=O)n3C)s1	-1%	-29	-14%[15.4 µM]	-16%
COc1ccc(CC(=O)NNS(=O)(=O)c2ccc([N+](=O)[O-])cc2)cc1OC	-1%	-84*	1%	7%
SMILES	RXFP1 agonist	RXFP1 antag	gsp ag	gsp antagonist
Cc1cc(C)cc(NC(=O)CSc2nccn2C2CCCC2)c1	1%	-17	nt	nt
CN(C)C(=O)CNC(=O)Cc1ccccc1	nt	20	nt	nt
CCOC(=O)c1cccc(NC(=O)CCCn2nc(C)c3c(C)n(-c4ccccc4)nc3c2=O)c1	1%	2	nt	nt
COc1cccc(NC(=O)Nc2nc(-c3ccc(OC)c(OC)c3)cs2)c1	12%	-62*	?	-19%
Brc1ccc(-c2ccc(/C=N/Nc3nc(N4CCOCC4)nc(N4CCOCC4)n3)o2)cc1	1%	-4	4%	20µM*
O=C(NCC(c1ccco1)N1CCc2ccccc21)C(=O)Nc1ccccc1 (stereo unspecified)	0%	-66*	7%[15.4 µM]	2%
O=C(Nc1cccc(C(=O)OCc2cc(=O)n3nc(C4CC4)sc3n2)c1)c1ccc(F)cc1	8%	4	nt	nt
COc1ccc(C(C[N+](=O)[O-])c2c(C)[nH]n(-c3ccccc3)c2=O)cc1 (stereo unspecified)	1%	-13	-9%	9%
CCOC(=O)/C(=N\Nc1cc(Cl)ccc1Cl)N1CC(C)OC(C)C1 (stereo unspecified)	0%	-11	?	2%
O=C(C=Cc1cccc(Cl)c1)c1ccccc1	nt	-62*	?	1%
Cc1cc(C)cc(N(CC(=O)NCc2ccco2)C(=O)c2snc(C(N)=O)c2N)c1	-1%	-60*	-63%	-12%
Cc1csc(NC(=O)Cc2ccccc2Cl)n1	4%	-14	?	0%
CC(=O)Nc1cccc(NC(=O)CSc2nnc3ccc(-c4ccccn4)nn23)c1	2%	-17	27%	-7%
CC(C)C[C@H](NC(=O)CNC(=O)[C@H](Cc1ccc(O)cc1)NC(=O)[C@H](CO)NC(=O)[C@H](Cc1c[nH]c2ccccc12)NC(=O)[C@H](Cc1cnc[nH]1)NC(=O)[C@@H]1CCC(=O)N1)C(=O)N[C@@H](CCCN=C(N)N)C(=O)N1CCC[C@H]1C(=O)NCC(N)=O (stereo in doubt)	nt	23	nt	nt
CCCSc1ncc(Cl)c(C(=O)Nc2c(C(=O)Nc3ccc(OC)cc3)oc3ccccc23)n1	1%	0	nt	nt
Fc1ccc(C2CC(c3ccccc3)Nc3ncnn32)cc1 (stereo unspecified)	0%	nt	8%	11µM*
N#C/C(=C\c1ccccc1)C(=O)NCc1ccc(F)cc1	1%	-65*	7%	6%
C=CCOc1cccc(C2/C(=C(\O)c3ccc4c(c3)OCCO4)C(=O)C(=O)N2CCN2CCOCC2)c1 (stereo unspecified)	25µM*	56	?	17%
CCCNS(=O)(=O)c1ccc2nc(NC(=O)c3ccc(F)cc3)sc2c1	0%	-12	nt	nt
COc1ccc(NC(=O)CSc2ccc3nnc(-c4cccnc4)n3n2)cc1OC	18µM*	10	?	4%
CCC1(c2cnc[nH]2)Cc2ccccc2C1	nt	-2	nt	nt
O=C(Nc1nc(-c2nc3ccccc3s2)cs1)C1COc2ccccc2O1 (stereo unspecified)	21%	nt	11µM*	-22%
CC(C)=NNc1nc(-c2ccccc2)cs1	0%	-3	-11%	12%
CCCCN1C(=O)C2C(c3ccc(OC)cc3O)NC(CC(C)C)(C(=O)O)C2C1=O (stereo unspecified)	0%	nt	-8%	8.9µM*
CCOC(=O)CN1C(=O)C(O)(CC(=O)c2cc(OC)ccc2OC)c2ccccc21 (stereo unspecified)	2%	1	nt	nt
CC(=O)Nc1cccc(C(=O)Nc2ccccc2C(=O)O)c1	0%	0	0%	?
